From the supplement of paper PMC9950053 come the findings set out here.

The structures appear in SMILES notation. Structures can show the parent of a compound that is named as a salt.

The test concerns Danio rerio larvae (5 dpf). Kind of test: combined optomotor response (time in upper well half, down vs up moving lines, periods 7-14) minus DMSO control (percentage points); higher = stronger optomotor response than DMSO larvae. Particulars: 10 µM; exposure time: 3 h pre-incubation + 3 h imaging.
As to `CN/C(=N\CCSCc1nc[nH]c1C)NC#N` [Cimetidine], the combined optomotor response worked out at 0.13.

Take `CC#C[C@]1(O)CC[C@H]2[C@@H]3CCC4=CC(=O)CCC4=C3[C@@H](c3ccc(N(C)C)cc3)C[C@@]21C` [Mifepristone]: the combined optomotor response worked out at 8.07.

For `Cc1cccc(CN2CCN(C(c3ccccc3)c3ccc(Cl)cc3)CC2)c1` (centres undefined) [Meclizine dihydrochloride], the combined optomotor response is -13.9. With `O=C1CCc2cc(OCCCCc3nnnn3C3CCCCC3)ccc2N1` [Cilostazol] the figure was 5.41.
